# Rows were chosen to be rich in hits. Some 4.8% of all compounds tested hit in one or more screens of this group.
# Beta cell apopt: inhibitors of cytokine-induced beta cell apoptosis, primary screen, luminescence | INS-1E cytokine-induced death, ATP luminescence, 48 h; percent of positive-control rescue, neutral wells zero | AID 435005, 2010 | 0.8% of 300,000 active | protection from apoptosis, % (concentration not given with the values);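 active means Every replicate reaches about 75%, or at least half do and their mean reaches it too, limit read from the data; inconclusive means At least half of replicates reach the limit but their mean does not; inactive means Under half of replicates reach the limit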;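 further: 0% = cytokine-treated negative control wells and 100% = positive control rescue; higher means more ATP so stronger rescue from cytokine killing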
# Mdm2-MdmX inh: inhibitors of human Mdm2-MdmX association, primary screen, cell-based, luminescence, split luciferase, SaOS-2, uHTS; SaOS-2 split-luciferase Mdm2/MdmX complementation; AID 485346, 2010; Protein Mdm4 (Homo sapiens) + E3 ubiquitin-protein ligase Mdm2 (Homo sapiens), …; 3% of 330,000 active; inhibition, % at 8 µM;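 active means inhibition of at least 50% at 8 µM in the primary screen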
# Target sequence (O15151 whole entry, looked up): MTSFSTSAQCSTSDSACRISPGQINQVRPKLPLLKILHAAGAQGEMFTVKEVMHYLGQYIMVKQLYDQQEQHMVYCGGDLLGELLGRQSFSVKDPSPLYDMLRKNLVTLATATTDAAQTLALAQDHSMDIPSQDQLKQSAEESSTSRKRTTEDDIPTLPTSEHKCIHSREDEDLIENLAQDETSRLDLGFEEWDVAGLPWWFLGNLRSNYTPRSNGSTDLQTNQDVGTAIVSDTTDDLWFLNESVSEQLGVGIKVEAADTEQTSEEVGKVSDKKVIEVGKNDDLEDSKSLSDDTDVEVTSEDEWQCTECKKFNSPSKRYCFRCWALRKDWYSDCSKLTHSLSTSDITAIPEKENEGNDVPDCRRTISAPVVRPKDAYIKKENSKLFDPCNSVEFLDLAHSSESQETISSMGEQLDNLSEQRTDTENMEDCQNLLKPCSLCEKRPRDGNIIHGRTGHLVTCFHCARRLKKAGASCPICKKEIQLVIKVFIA
# Target sequence (Q00987 whole entry, looked up): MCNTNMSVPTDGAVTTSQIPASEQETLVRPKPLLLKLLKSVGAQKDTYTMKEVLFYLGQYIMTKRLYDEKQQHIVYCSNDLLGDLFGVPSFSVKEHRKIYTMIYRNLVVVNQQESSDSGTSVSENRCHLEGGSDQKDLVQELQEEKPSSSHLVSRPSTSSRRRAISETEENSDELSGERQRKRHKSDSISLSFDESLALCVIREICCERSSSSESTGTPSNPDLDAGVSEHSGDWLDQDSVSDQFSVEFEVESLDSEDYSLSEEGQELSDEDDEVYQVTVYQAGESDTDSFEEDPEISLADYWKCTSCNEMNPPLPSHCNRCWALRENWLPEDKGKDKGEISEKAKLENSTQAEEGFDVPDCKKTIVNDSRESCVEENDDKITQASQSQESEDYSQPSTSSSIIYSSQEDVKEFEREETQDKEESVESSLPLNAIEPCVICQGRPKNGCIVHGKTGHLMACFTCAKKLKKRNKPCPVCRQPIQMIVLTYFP
# MPTP block: mitochondrial permeability transition pore inhibitors, primary screen, biochemical, isolated mouse mitochondria, absorbance; Ca2+ swelling absorbance, 30 min; inhibition, % at 10 µM; 1.4% of 360,000 active; AID 602449, 2012;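 active means inhibition of 50% or more, scaled per plate between neutral and stimulator controls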;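 further: 0% = DMSO wells given calcium and 100% = 1 mM EGTA wells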
# CSC inhib: cancer stem cell viability inhibitors, primary screen, luminescence. cancer stem cell-like cells viability. inhibition, % at 7.5 µM. 1.1% of 300,000 active; in the data active means inhibition above about 75%; inconclusive means no clear call, values can overlap the other calls; tested in HMLE shEcad cells
# Calb FLC: C. albicans growth inhibition with fluconazole, primary screen, CaCi-2 strain, Alamar Blue fluorescence. C. albicans CaCi-2 (fluconazole-resistant clinical isolate) + fluconazole, 48 h. growth inhibition, % (test concentration not listed). 0.57% of 300,000 active;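 active means growth inhibition above about 58% in most replicates, limit read from the data, passing the limit was not always enough; inconclusive means exactly half the replicates above a set limit; inactive means most replicates below a set limit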;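 further: all wells also contain fluconazole at 8 µg/ml as a sub-toxic cotreatment; 0% = median of DMSO wells and 100% = median of geldanamycin control wells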
# Rh123 counter: fluorescence retest of MPTP screen hits in isolated mitochondria, single concentration; membrane potential, Rhodamine 123 fluorescence; shares compounds with MPTP block; inhibition, % at 10 µM; AID 624504, 2012; 78% of 5,000 active; in the data active means inhibition above about 22%;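 further: 0% = DMSO vehicle and 100% = positive control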
# * = called active by the depositor; ? = inconclusive; · = no result given.
SMILES,Beta cell apopt,Mdm2-MdmX inh,MPTP block,CSC inhib,Calb FLC,Rh123 counter
Fc1ccc(NC(=S)N2CCN(c3cccc(C(F)(F)F)c3)CC2)cc1,8,11,101*,6,0,75*
CC(=O)c1c(O)cc(O)c(C(C)=O)c1O,·,8,90*,-3,0,106*
Cc1n[nH]c(=O)c2c(NC(=O)CSc3nn(-c4ccc(F)cc4)c(=S)s3)oc(C)c12,-7,-12,87*,-6,-2,84*
CCCC(=O)NC(Nc1cc(C(F)(F)F)ccc1Cl)C(Cl)(Cl)Cl (stereo not given),11,-9,90*,20,-8,93*
COC(=O)[C@]12CCCCC=C1N(Cc1ccccc1)C(=O)[C@H](CC(=O)N1CCN(C(=O)c3ccco3)CC1)C2,·,·,-2,·,·,·
COc1cc(C(CCN2CCOCC2)c2c(OC)cc(OC)c3c(-c4ccccc4)cc(=O)oc23)cc(OC)c1OC (stereo not given),·,31,-2,·,·,·
CN1C/C(=C\c2ccc(N3CCOCC3)cc2)C(=O)/C(=C/c2ccc(N3CCOCC3)cc2)C1,-7,9,3,15,10,·
COc1cccc(NC(=O)NC2(C(F)(F)F)Oc3ccccc3O2)c1,-9,8,97*,-20,-17,83*
CC(=O)NC(c1cccc(F)c1)c1nc(-c2cnc3ccccc3c2)cs1 (stereo not given),·,·,-1,·,·,·
N#C/C(=C(/O)c1ccc(-c2cccc([N+](=O)[O-])c2)o1)c1nc2ccccc2s1,·,6,98*,·,?,69*
COc1ccc2cc(C3CC=C(COC(C)=O)CN3S(=O)(=O)c3ccccc3[N+](=O)[O-])n(C(=O)OC(C)(C)C)c2c1 (stereo not given),·,·,1,·,·,·
CC(C)(C)OC(=O)NCCCCCc1nnc(SCC(=O)Nc2cccc(Cl)c2)o1,-6,11,74*,6,17,57*
COc1cc(/C=N\NC(=O)c2ccc(Cn3nc([N+](=O)[O-])c(Cl)c3C)o2)ccc1O,12,33,1,-3,-8,·
CCc1cccc(OCC(=O)Nc2cc(S(=O)(=O)N3CCOCC3)ccc2N2CCCC2)c1,-7,22,-1,26,-2,·
N#CC1=C(SCC(=O)NC23CC4CC(CC(C4)C2)C3)NC(=O)C(C#N)C12CCCCC2 (stereo not given),46,40,80*,34,15,87*
COc1cccc(CN(C(=O)c2ccccc2Cl)C2CCS(=O)(=O)C2)c1 (stereo not given),-6,-6,-3,-4,-8,·
CCCOc1ccc(Cn2cnc3ccccc32)cc1,15,5,89*,1,·,77*
Cc1ccc(S(=O)(=O)N2CCOCC2)cc1NC(=O)COC(=O)CNC(=O)c1ccc(Cl)cc1Cl,-9,24,1,13,-2,·
CC(C)(C)C(=O)NC(=S)NNC(=O)C(c1ccccc1)c1ccccc1,68,42,92*,58,82*,-8
CN1CCc2c(OCC(=O)N3CCC(Cc4ccccc4)CC3)cccc2C1=O,16,19,82*,33,-1,49*
O=S(=O)(NCC(Nc1ccc(Cl)cc1)c1ccccc1)c1ccc(Cl)cc1 (stereo not given),6,6,87*,52,-16,85*
Cc1ccc(NC(=S)Nc2nc(CC(=O)Nc3ccccc3)cs2)cc1,12,4,78*,-4,20,84*
Fc1ccc(NC(=S)NCc2ccccc2Cl)cc1,·,-7,92*,3,-18,76*
CCN1C[C@@H]2[C@@H]3C(=O)N(Cc4ccccc4)C(=O)[C@@H]3[C@](Cc3ccccc3)(C1=O)N2C(=O)c1ccc(Cl)cc1,·,·,1,·,·,·
COc1ccc(NS(=O)(=O)c2ccc(N3CCCC3)c(N)c2)cc1,48,14,78*,-11,0,84*
SMILES,Beta cell apopt,Mdm2-MdmX inh,MPTP block,CSC inhib,Calb FLC,Rh123 counter
Fc1ccc(CNC(=S)Nc2ccc(Cl)cc2Cl)cc1,0,13,100*,-6,0,106*
CCCCn1c(NCc2ccccc2NS(=O)(=O)c2ccc(C)cc2)nc2ccccc21,-5,20,0,21,27,·
CCN(CC(=O)NCc1cccs1)S(=O)(=O)c1cccc(Br)c1,-1,-14,-1,-11,·,·
CC(CCC(C)C(C)(C)C)[C@@H]1CC[C@H]2C3C[C@H](OS(O)(=S)=S)[C@H]4C[C@H](OS(O)(=S)=S)[C@@H](OS(O)(=S)=S)C[C@]4(C)[C@H]3CC[C@]12C (stereo not given in full) (tested in a mixture with another compound),-1,-18,-12,98*,·,·
COc1cc(NC(=O)CSCC(=O)Nc2cccc(C(F)(F)F)c2)c(Cl)cc1Cl,-5,11,58*,23,-6,63*
CC(C)(C)c1ccc(S(=O)(=O)Nc2ccc(Cc3ccncc3)cc2)cc1,37,28,73*,20,0,74*
O=C(Nc1nnc(C2CC2)s1)c1ccc(Cl)c(S(=O)(=O)N2CCc3ccccc3C2)c1,5,-5,51*,-9,7,60*
Cc1ccc(SC/C(O)=C(\C#N)c2nc3ccccc3s2)cc1,-10,26,94*,37,88*,91*
C=CCN1C(=O)/C(=C/c2ccc(OC(C)=O)c(OCC)c2[N+](=O)[O-])SC1=S,·,·,102*,·,56,65*
CS(=O)(=O)c1ccccc1COC(=O)Nc1ccc(Cl)cc1,4,11,1,-19,6,·
Cc1cc(N/N=C/c2ccc(F)cc2)nc(NCc2ccccc2)n1,·,36,13,21,21,·
O=C1c2ccccc2[C@@H]2Cc3csc[n+]3[C@H]12,·,·,1,·,·,·
O=C(Nc1ccc(N2CCOCC2)c(S(=O)(=O)Nc2ccccc2Cl)c1)c1ccc(F)cc1,13,37,4,32,·,·
C/C(=N\NC(=O)c1c[nH]c2ccccc12)c1ccccn1,17,39,0,20,-30,·
COc1ccccc1NS(=O)(=O)c1cc(NC(=O)c2cccs2)ccc1N1CCCC1,38,-7,6,5,6,·
O=c1c(-c2cc3ccccc3[nH]2)nc2ccccc2n1C(CCc1ccccc1)c1nc2ccccc2[nH]1 (stereo not given),·,·,5,·,·,·
Cc1cc(/C(N)=N/OC(=O)Nc2ccc(Cl)cc2)no1,0,7,57*,9,-2,82*
COc1ccc(-c2coc3c(C(=O)Nc4cccc(NS(C)(=O)=O)c4)cccc23)c(C)c1,·,·,1,·,·,·
Cc1cc(O)c(C(C)C)cc1N=Nc1ccccc1C(=O)O,-1,3,76*,26,49,52*
Cc1ccc(Cn2c(=N)n(CC(O)c3ccco3)c3ccccc32)cc1 (stereo not given),6,20,70*,-2,-4,43*
CC(C)(C)c1cc(C(=O)Nc2ccc(F)cc2)n(Cc2ccc(F)cc2)n1,8,44,80*,41,0,87*
CC(=O)Nc1cccc(-c2ccnc3c2CC(C(=O)Nc2ccc(C(C)C)cc2)O3)c1 (stereo not given),·,·,2,·,·,·
O=C1Nc2ccccc2C(=O)N(c2ccc3c(c2)OCCO3)C1C(=O)NC1CC1 (stereo not given),·,·,5,·,·,·
CCC(=O)N1CCN(c2ccccc2NC(=S)NC(=O)c2cccc([N+](=O)[O-])c2)CC1,5,-3,2,-12,4,·
CC(=O)Nc1c(C(=O)NCc2ccccc2)nnn1Cc1ccccc1,5,6,2,·,-1,·

# Source: PubChem BioAssay (several laboratories)
